Data published in PubChem BioAssay.
The source made the active and inactive calls.

Assays:
[1] = A549 cell viability effects, profiling panel, calcein-AM fluorescence, 48 h, basal (AID 1162); conditions: higher = more signal; note: test concentration not given here
[2] = adipocyte viability effects, profiling panel, cell-based, 3T3-L1 adipocytes, calcein-AM fluorescence, 48 h, basal (AID 1163); conditions: 3T3-L1 adipocytes viability, higher = more signal; note: test concentration not given here
[3] = HepG2 cell viability effects, profiling panel, calcein-AM fluorescence, 48 h, basal (AID 1164); conditions: higher = more signal; note: test concentration not given here
[4] = MM1S cell viability effects, profiling panel, calcein-AM fluorescence, 48 h, basal (AID 1165); conditions: higher = more signal;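 note: viability of MM1S multiple myeloma cells under basal unstimulated conditions; test concentration not given here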
[5] = basal RPMI8226 viability, no added stimulus, profiling panel, cell-based, calcein-AM fluorescence, 48 h, PK04 Diversity Set (AID 1166); conditions: RPMI8226 myeloma viability, higher = more signal;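 note: cells grown under basal conditions without added stimulus; test concentration not given here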
[6] = basal HepG2 mitochondrial membrane potential changes, profiling panel, cell-based, JC-1 fluorescence, 24 h, 100 nL compound (AID 1167); conditions: higher = more signal; note: test concentration not given here
[7] = basal 3T3-L1 adipocyte mitochondrial potential changes, profiling panel, cell-based, JC-1 fluorescence, 3T3-L1 adipocytes, 24 h, 100 nL compound (AID 1168); conditions: JC-1 mitochondrial fluorescence, higher = more signal, called active from +8 up or from −8 down; note: test concentration not given here
[8] = basal RPMI8226 mitochondrial membrane potential changes, profiling panel, cell-based, JC-1 fluorescence, 24 h, 100 nL compound (AID 1169); conditions: RPMI8226 myeloma, JC-1 mitochondrial potential fluorescence, higher = more signal; note: test concentration not given here
[9] = basal MM1S mitochondrial membrane potential changes, profiling panel, cell-based, JC-1 fluorescence, 24 h, 100 nL compound (AID 1170); conditions: higher = more signal; note: test concentration not given here
[10] = A549 lung cancer cell viability effects, profiling panel, resazurin fluorescence, 24 h, PK04 Diversity Set (AID 1171); conditions: higher = more signal, called active from +8 up or from −8 down; note: test concentration not given here
[11] = HepG2 liver cancer cell viability effects, profiling panel, resazurin fluorescence, 24 h, PK04 Diversity Set (AID 1172); conditions: higher = more signal; note: test concentration not given here
[12] = basal S. cerevisiae growth modulation, no modifier, primary screen, OD600, strain BY4716, 24 h, basal condition (AID 1173); conditions: OD600, 24 h, higher = more signal, called active from +8 up or from −8 down
[13] = MM1S myeloma cell viability, profiling panel, resazurin fluorescence, basal, 24 h, PK04 Diversity Set (AID 1174); conditions: higher = more signal, called active from +8 up or from −8 down;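 note: MM1S multiple myeloma cell line; test concentration not given here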
[14] = molecular target: Dihydroorotate dehydrogenase (quinone), mitochondrial (Plasmodium falciparum (isolate 3D7)) (UniProt Q08210); assay: PfDHODH enzyme inhibitors, primary screen, biochemical, C-terminal His tag, absorbance 600 nm (AID 1175); conditions: DCIP absorbance 600 nm, higher = more signal, called active from +8 up or from −8 down;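 note: recombinant parasite enzyme with a five histidine tag at its C terminus; test concentration not given here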
Chain of Dihydroorotate dehydrogenase (quinone), mitochondrial (Plasmodium falciparum (isolate 3D7)) (Q08210 whole entry, looked up): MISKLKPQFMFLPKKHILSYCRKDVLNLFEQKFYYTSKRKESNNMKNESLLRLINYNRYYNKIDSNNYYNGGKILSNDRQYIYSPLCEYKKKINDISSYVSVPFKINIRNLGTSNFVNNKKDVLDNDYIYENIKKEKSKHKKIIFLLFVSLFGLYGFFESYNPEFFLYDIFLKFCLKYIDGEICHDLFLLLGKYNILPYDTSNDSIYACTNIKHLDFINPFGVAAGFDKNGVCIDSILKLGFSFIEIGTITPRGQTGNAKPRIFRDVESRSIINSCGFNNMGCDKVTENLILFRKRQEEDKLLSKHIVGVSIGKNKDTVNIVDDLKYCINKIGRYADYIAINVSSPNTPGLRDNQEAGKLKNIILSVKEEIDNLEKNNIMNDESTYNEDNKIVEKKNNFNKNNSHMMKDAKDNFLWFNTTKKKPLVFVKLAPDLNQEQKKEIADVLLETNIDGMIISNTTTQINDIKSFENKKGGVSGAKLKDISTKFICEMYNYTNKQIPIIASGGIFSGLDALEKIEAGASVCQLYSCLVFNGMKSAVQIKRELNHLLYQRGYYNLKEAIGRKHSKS

[15] = S. cerevisiae RM11-1a growth modifiers, primary screen, strain RM11-1a, OD600, basal, 24 h (AID 1177); conditions: OD600, 24 h, higher = more signal, called active from +8 up or from −8 down;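 note: cultures grown under basal conditions with no added stressor; test concentration not given here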
[16] = E. coli acrAB mutant growth effects, primary screen, E. coli filamentation inducers, strain DRC39, OD650, 24 h (AID 1178); conditions: higher = more signal, called active from +8 up or from −8 down;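 note: growth measured as culture turbidity by optical density at 650 nm; test concentration not given here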
[17] = E. coli acrAB mutant growth effects, primary screen, E. coli filamentation inducers, strain DRC39, OD650, 48 h (AID 1179);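 note: screen aims at cell division blockers that make cells filament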; conditions: E. coli DRC39 delta-acrAB growth, higher = more signal, called active from +8 up or from −8 down
[18] = RPMI8226 myeloma cell viability, profiling panel, resazurin fluorescence, basal, 24 h, PK04 Diversity Set (AID 1180); conditions: higher = more signal;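 note: RPMI8826 multiple myeloma cell line at 5000 cells per well; test concentration not given here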
[19] = molecular target: E3 ubiquitin-protein ligase XIAP (Homo sapiens) (UniProt P98170); assay: XIAP binders, primary screen, biophysical, small-molecule microarray, fluorescence 635 nm (AID 1181); conditions: small-molecule microarray binding, higher = more signal;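 note: score merges 667 nm emission and signal to noise over triplicate slides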
Chain of E3 ubiquitin-protein ligase XIAP (Homo sapiens) (P98170 whole entry, looked up): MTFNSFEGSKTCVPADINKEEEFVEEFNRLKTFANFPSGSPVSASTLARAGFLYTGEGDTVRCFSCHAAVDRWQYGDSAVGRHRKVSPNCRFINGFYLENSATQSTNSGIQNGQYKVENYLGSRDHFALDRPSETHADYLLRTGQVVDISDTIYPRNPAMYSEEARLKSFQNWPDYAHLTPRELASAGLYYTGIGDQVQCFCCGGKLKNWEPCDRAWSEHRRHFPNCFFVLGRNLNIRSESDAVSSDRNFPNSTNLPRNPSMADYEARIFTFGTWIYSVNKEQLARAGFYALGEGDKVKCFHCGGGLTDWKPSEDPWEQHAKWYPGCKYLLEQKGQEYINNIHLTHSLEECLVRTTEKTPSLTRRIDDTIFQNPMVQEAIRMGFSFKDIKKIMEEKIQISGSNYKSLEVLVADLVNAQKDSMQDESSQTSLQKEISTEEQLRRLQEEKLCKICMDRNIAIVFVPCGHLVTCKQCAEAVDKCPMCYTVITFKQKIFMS

Row | Structure (SMILES) | z-score [1] | z-score [2] | z-score [3] | z-score [4] | z-score [5] | z-score [6] | z-score [7] | z-score [8] | z-score [9] | z-score [10] | z-score [11] | z-score [12] | z-score [13] | composite z-score [14] | z-score [15] | z-score [16] | z-score [17] | z-score [18] | composite z-score [19]
1 | C=CC[C@@]12N=C(c3ccc(OCCCO)cc3)O[C@@H]1c1ccccc1CN(Cc1ccccc1)C2=O | -0.843 | 2.38 | -1.92 | -3.46 | -4.51 | 0.0441 | -0.218 (inactive) | -1.36 | -1.45 | -1.9 (inactive) | -0.806 | -0.251 (inactive) | -3.75 (inactive) | 1.27 (inactive) | 1.77 (inactive) | 1.4 (inactive) | 0.485 (inactive) | -3.21 | -0.0473
2 | CC/C=C/C(=O)N(C[C@@H]1CCCO1)[C@@H]1CC(C(=O)NCCO)=C[C@H](Oc2c(I)cc(CO)cc2OC)[C@H]1O | 1.65 | 0.407 | 0.362 | 0.0808 | 0.587 | 2.48 | 1.32 (inactive) | -0.0319 | 0.265 | 1.07 (inactive) | 1.42 | -2.91 (inactive) | 1.08 (inactive) | -0.288 (inactive) | -2.02 (inactive) | 2.39 (inactive) | 1.03 (inactive) | 0.209 | -0.117
3 | Cc1ccc(N2C(=O)c3ccccc3[C@](C)(C(=O)O)[C@@H]2c2ccc(CO)cc2)nc1 | 0.0643 | 0.937 | -0.0479 | -0.231 | 0.614 | 0.521 | 0.23 (inactive) | -0.167 | 0.25 | 0.755 (inactive) | 0.522 | -0.0489 (inactive) | 1.28 (inactive) | 0.217 (inactive) | 0.826 (inactive) | 0.826 (inactive) | 0.396 (inactive) | 1.27 | -0.0641
4 | CC(C)CNC(=O)[C@@]1(C)c2ccccc2C(=O)N(Cc2ccc(OC(F)(F)F)cc2)[C@H]1c1ccc(CO)cc1 | 1.69 | 1.68 | 0.65 | -0.249 | -0.358 | 3.03 | -0.481 (inactive) | 0.862 | 1.38 | 1.32 (inactive) | 0.518 | -1.51 (inactive) | 1.88 (inactive) | 0.329 (inactive) | -0.229 (inactive) | 0.726 (inactive) | 0.152 (inactive) | 1.75 | 0.149
